Bioassay records from PubChem.
D2 antag: antagonists of human D2 dopamine receptor; inhibition, % at 10 µM; P14416; HEK293 TREx D2 cells, calcium flux, dopamine EC80; hit rate 2% among 340,000; in the data active = inhibition above about 30%; inactive = below that, where a call was filed; note: 0% is about no effect
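Cells plated overnight at 30 C with tetracycline; no-wash calcium dye, 30–90 min RT; 10 s baseline; compound pinned; 180 s read; EC80 dopamine added; another 180 s read.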
D2 ag-1: agonists of human D2 dopamine receptor. HEK293 T-REx D2 cells, calcium flux agonist mode. AID 485358. hit rate 0.53% among 340,000. activation, % at 2 µM;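 active = activation over 3 SD above normal in the single-dose calcium agonist read, cut at about 30% in these data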; note: 0% is about no effect
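HEK293 Trex D2 cells, tetracycline-induced, o/n 30 C 5% CO2; no-wash Ca dye, RT 30–90 min; 10-cycle baseline, 23 nl cpd added, kinetic Ca read 180 s; agonist hits = positive Ca response.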
D2 PAM-1: positively modulates the human D2 dopamine receptor allosterically; P14416; HEK293 T-REx D2, calcium flux, EC20 dopamine potentiation; potentiation, % at 10 µM; hit rate 0.34% among 340,000; AID 485347;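 active = potentiation over 3 SD above the plate norm, cut at about 30% in these data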; note: 0% is about no effect
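Potentiation of an EC20 dopamine calcium response is measured in a force-coupled, tetracycline-inducible Hek293 Trex D2 line. Compound-only kinetic reads over 180 s flag agonists before dopamine addition.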
D2 ag-2: activates the human D2 dopamine receptor; AID 624465; DiscoveRx PathHunter D2 beta-arrestin, luminescence, 90 min; 100% = 57 uM dopamine signal; P14416; hit rate 0.084% among 360,000; activation, % (concentration not given with the values); in the data active = activation above about 40%; inconclusive = between about 15% and that limit
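Agonist mode: compounds alone added to overnight-plated D2 PathHunter cells for 90 min at 37 C, with 57 uM final dopamine (EC100) defining full response. Beta-arrestin recruitment detected by chemiluminescent reagent, read after 1 h at ambient temperature.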
B2AR arrestin: beta2AR (human) beta-arrestin recruitment activity; hit rate 0.02% among 330,000; Potency, µM (highest dose often 46.1 µM), inactives show at the top dose activation, usual class: activators; P07550; beta-arrestin recruitment to beta2AR, cell-based reporter;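 note: potency is the fitted concentration of half-maximal effect; 0% = DMSO controls and full agonism = EC100 isoproterenol or metaproterenol; nearly all actives have a fitted effect of over 65% in size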
Target sequence (P07550 whole entry, looked up): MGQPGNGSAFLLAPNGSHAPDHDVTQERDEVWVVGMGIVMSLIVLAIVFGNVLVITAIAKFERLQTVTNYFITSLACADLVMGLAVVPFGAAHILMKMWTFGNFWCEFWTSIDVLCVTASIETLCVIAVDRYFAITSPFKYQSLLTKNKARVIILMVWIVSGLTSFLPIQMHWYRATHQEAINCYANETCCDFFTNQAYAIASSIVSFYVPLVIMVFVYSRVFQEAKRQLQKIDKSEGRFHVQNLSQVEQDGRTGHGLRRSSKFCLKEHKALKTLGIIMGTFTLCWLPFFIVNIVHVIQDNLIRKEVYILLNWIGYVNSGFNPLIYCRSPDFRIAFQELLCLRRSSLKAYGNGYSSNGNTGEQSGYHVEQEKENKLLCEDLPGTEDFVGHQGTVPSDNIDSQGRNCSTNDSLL
D2 PAM-2: human D2 receptor positive allosteric modulation; P14416; DiscoveRx D2 beta-arrestin cells, luminescence, 90 min; 100% = 57 uM dopamine signal; potentiation, % (no concentration beside the values); hit rate 0.23% among 360,000; in the data active = potentiation above about 50%; inconclusive = mostly about 30% to 49%
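PathHunter beta-arrestin assay in DiscoveRx D2 cells. Compounds were added with an EC20 of dopamine (50 nM final) for 90 min at 37 deg C. Luminescence was read 1 h after detection reagent, with 57 uM dopamine as the EC100 control.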
D3 ag: activates human D3 dopamine receptor beta-arrestin recruitment. hit rate 4% among 2,300. DiscoveRx D3 beta-arrestin cells, luminescence, 90 min. Potency, µM (highest dose often 76.9 µM), inactives show at the highest dose activation, usual class: activators. shares compounds with D2 ag-1. AID 720506;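 note: potency is the fitted concentration of half-maximal effect; 100% = dopamine control response; nearly all actives have a fitted effect of over 70% in size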
D2 ag-3: D2 receptor agonism, beta-arrestin counterscreen; shares compounds with D2 ag-1; DiscoveRx PathHunter D2 beta-arrestin, luminescence, 90 min; response scale: percent relative to full dopamine signal; Potency, µM (highest dose often 76.9 µM), without a hit: at the highest dose activation, usual class: activators; hit rate 5.9% among 2,300; AID 720507; note: potency is the fitted concentration of half-maximal effect; % of control where 0% means no effect; nearly all actives have a fitted effect of over 70% in size
Numbers without * were called inactive; ? = inconclusive; nt = no result given. A selection: hits, their analogues and other compounds. The true share with any hit is near 2.4%. Unless noted, calls come from the whole dose curve; as a rule, active = well fitted activation curve with a large enough effect; inconclusive = small, poorly fitted or top-dose-only effect; inactive = flat fitted curve, though single readings scatter.

SMILES | D2 antag | D2 ag-1 | D2 PAM-1 | D2 ag-2 | B2AR arrestin | D2 PAM-2 | D3 ag | D2 ag-3
COCCn1c(SCCN2CCCCC2)nc2ccccc2c1=O | 8 | 1 | -11 | 1 | 0% | -32 | nt | nt
CCn1c(CO)nc2c1c(=O)[nH]c(=O)n2Cc1ccccc1 | -3 | -1 | -6 | -13 | -1% | -28 | nt | nt
Cc1ccc(N(C)S(=O)(=O)c2ccc3c(c2)C(C)(C)C(=O)N3C)cc1C | nt | 1 | -5 | nt | nt | nt | nt | nt
O=C(c1ccco1)N1CCN(Cc2cccc([N+](=O)[O-])c2)CC1 | -2 | 37* | -14 | -2 | 0% | -3 | -2% | 6%
COc1cc2[nH]c(=O)n(CCC(=O)NCCCN3CCN(c4ccccc4F)CC3)c(=O)c2cc1OC | 96* | 51* | -34 | 6 | 0% | -17 | ? | 19%
COc1cc2c(C(=O)NCCCN3CCN(c4cccc(Cl)c4)CC3)cn(C)c(=O)c2cc1OC | -7 | 4 | -26 | 3 | -4% | -31 | nt | nt
Cc1cccc(C)c1OCc1n[nH]c(=S)n1-c1ccccc1 | -11 | 1 | 0 | 9 | 0% | -6 | nt | nt
CCOC(=O)c1cc(-c2ccc(C)cc2)n(CCCC(=O)Nc2cc(C)ccc2C)c1 | nt | 1 | -10 | nt | nt | nt | nt | nt
O=C(Cn1c(=O)c2cccn2c2ccc(F)cc21)NCCCN1CCN(c2ccccc2F)CC1 | 82* | 79* | -19 | ? | 0% | -34 | 4% | ?
O=C(CCN1CCN(c2ccccc2F)CC1)Nc1ccc2c(c1)OCO2 | 86* | 80* | -19 | ? | -1% | 3 | ? | ?
O=C(NCCCN1CCN(c2ccccc2F)CC1)Nc1ccc(F)cc1 | 81* | 76* | -20 | 14 | 0% | -4 | -1% | ?
C[C@@H]1CN([C@H](C)CO)C(=O)CCCn2nncc2CO[C@H]1CN(C)C(=O)C1CCCCC1 | nt | nt | nt | 2 | nt | -4 | nt | nt
S=C(Nc1ccc(Br)cc1Cl)N1CCN(c2ccccn2)CC1 | -6 | 57* | -13 | 2 | -1% | -16 | 5% | 27%
CC(=O)Nc1ccc(S(=O)(=O)Nc2ccc(-c3cn4c(C)csc4n3)cc2)cc1 | nt | nt | -8 | nt | nt | nt | nt | nt
Cc1cccc(NC(=O)CSc2nc3c(oc4ccccc43)c(=O)n2Cc2ccco2)c1 | nt | 0 | -1 | nt | nt | nt | nt | nt
Cc1cccc(-n2cnc3c(c2=O)c2nc4ccccc4nc2n3Cc2ccco2)c1 | 8 | -1 | 24 | -3 | 0% | -4 | nt | nt
O=[N+]([O-])c1ccc(CN2CCN(c3ccccc3)CC2)o1 | -16 | -1 | -8 | 4 | -1% | 3 | 4% | 2%
Cc1ccc(/C=N/NC(=O)c2nnn(-c3nonc3N)c2-c2cccs2)cc1 | 32* | 25 | 18 | -2 | 1% | -1 | 4% | 29%
COc1ccccc1CNS(=O)(=O)c1cc2c3c(c1)CCN3C(=O)CC2 | 75* | 0 | 11 | 0 | 0% | ? | 10% | 8%
CCOc1ccc(CN2CCN(Cc3cccc4c3OCO4)CC2CCO)cc1 (centres undefined) | -28 | 1 | -29 | -5 | 0% | -4 | nt | nt
Cc1cc(Br)ccc1NC(=O)CN(C)C(=O)c1ccc(-n2cncn2)c([N+](=O)[O-])c1 | -27 | -1 | -1 | 4 | 0% | -5 | -1% | 1%
CCN(CC)c1ccc(C=NNc2ccc([N+](=O)[O-])cn2)cc1 | nt | nt | nt | 3 | nt | 1 | nt | nt
